High-throughput results from PubChem.
Compounds with a hit are over-represented: about 19% of the library has one in this group of screens.
Pf growth 48h = inhibits P. falciparum growth in the first generation, 48 h; Potency, µM (titrated, usually from 28.7 µM), usual class: inhibitors; actives 5.9% (n = 310,000); P. falciparum luciferase growth in erythrocytes, 48 h
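Here the parasites carry a stable luciferase gene and grow inside erythrocytes in Albumax-based RPMI medium with compound for one erythrocytic cycle. Activity is scored as loss of luminescent signal.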
Cycloheximide cs = counter-screen hit for Shiga toxin inhibitors, cycloheximide | max response, % | cell reporter, cycloheximide protein synthesis inhibition counterscreen | actives 12% (n = 300,000); in the data active means max response mostly above about 13%, no sharp cut-off; inactive means mostly below about 14%; further: read at 38.3 µM for the half of the compounds with a filed dose
LASV entry inh = Lassa virus entry inhibition | Lassa virus pseudotype entry inhibition, cell reporter | Potency, µM (top dose mostly 37.9 µM), usual class: inhibitors | actives 1.2% (n = 300,000); calls by dose curve; tested in HEK293 cells; further: nearly all actives have a fitted effect of over 50% in size
Pf growth 96h = inhibits malaria parasite growth, 96 h; P. falciparum luciferase reporter growth, 96 h; Potency, µM (doses to about 28.7 µM), most hits filed as inhibitors; actives 6.9% (n = 320,000)
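Parasite growth measured via integrated firefly luciferase reporter in P. falciparum. Infected erythrocytes at 2% hematocrit, 0.05% parasitemia final were treated 96 hours at 37 C under 5% CO2, and luminescence was read.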
Shiga inhibitor = Shiga toxin inhibition | Vero cells, Shiga toxin protein synthesis inhibition reporter | inhibition, % at 38.7 µM | actives 9.2% (n = 290,000); in the data active means inhibition mostly above about 28%, no sharp cut-off; inactive means mostly below about 43%
Marburg entry inh = Marburg virus entry inhibition; actives 1.8% (n = 300,000); AID 540276; Marburg virus pseudotyped entry inhibition, cell reporter; Potency, µM (highest dose often 37.8 µM), actives largely listed as inhibitors; calls by dose curve; tested in HEK293 cells
Large screens that a line does not name were inactive; ! = not confirmed by another sample. Unless noted, the call rests on the fitted dose curve; in most records, active means well fitted inhibition curve with a large enough effect; inconclusive means small, poorly fitted or top-dose-only effect, or another doubt; inactive means no such curve, though single readings can be large or run the other way.

Cc1nc(NC(=O)c2c(-c3ccccc3Cl)noc2C)sc1C	Pf growth 48h inconclusive, Pf growth 96h inconclusive (no result: LASV entry inh, Marburg entry inh)
C/C(=C\c1ccccc1)CN1CCN(C)CC1	Pf growth 96h 0.0522µM (no result: LASV entry inh, Marburg entry inh)
Cc1cc(NC(=O)CCC2CCCC2)no1	Cycloheximide cs 28
Cc1cc(OCC(=O)NCC(O)c2ccccc2)c2c3c(c(=O)oc2c1)CCC3 (stereo unspecified)	Pf growth 48h inconclusive (no result: LASV entry inh, Marburg entry inh)
CCOC(=O)CC(=O)CSc1nc2ccccc2c(=O)n1-c1ccc(C(=O)NCCOC)cc1	Pf growth 48h 5.22µM, Pf growth 96h inconclusive
O=C(Nc1ccc(Cl)cc1F)C1CCCN(C2=NS(=O)(=O)c3ccccc32)C1 (stereo unspecified)	Pf growth 96h inconclusive (no result: Cycloheximide cs, Shiga inhibitor)
CC(=O)c1sc(NC(=O)c2ccccc2)nc1-c1ccccc1	Cycloheximide cs 57.1, Shiga inhibitor 96.1 (no result: LASV entry inh, Marburg entry inh)
COc1cccc(-n2c(SCC(=O)Nc3sc4c(c3C(N)=O)CCC4)nc3ccccc3c2=O)c1	Pf growth 48h 4.15µM, Marburg entry inh inconclusive
Cc1cc(=O)oc2c(C)c(OC(C)C(=O)NCC(O)c3ccccc3)ccc12 (stereo unspecified)	Pf growth 48h inconclusive, Pf growth 96h inconclusive (no result: LASV entry inh, Marburg entry inh)
COc1ccc(OCC(=O)Nc2ccc3c(c2)nc(CCNC(C)=O)n3C)cc1	Pf growth 96h inconclusive
Cc1ccc(NC(=O)c2cc(N3C(=O)C4CCCCC4C3=O)ccc2N2CCOCC2)cc1 (stereo unspecified)	none (no result: LASV entry inh, Marburg entry inh)
N#CC1=C(N)Oc2ccccc2C12C(=O)Nc1n[nH]c(-c3ccccc3)c12 (stereo unspecified)	none
C=CCNC(=O)/C(C#N)=C/c1c(N2CCN(c3cccc(Cl)c3)CC2)nc2c(C)cccn2c1=O	Pf growth 48h 8.28µM, Pf growth 96h inconclusive
COc1ccc2cc(C(=O)C3CCCN(Cc4cccc(C)n4)C3)ccc2c1 (stereo unspecified)	Pf growth 48h 0.66µM, LASV entry inh inconclusive, Pf growth 96h inconclusive, Marburg entry inh 22µM
CCNC(=O)NC(=O)C(C)OC(=O)c1cccn1C (stereo unspecified)	Pf growth 48h 10µM (no result: LASV entry inh, Marburg entry inh)
O=C(NCCc1cnc[nH]1)c1cccs1	Pf growth 48h inconclusive (no result: LASV entry inh, Marburg entry inh)
CC1CN(c2ccnc3cc(Cl)ccc23)CC(C)O1 (stereo unspecified)	Pf growth 48h inconclusive, LASV entry inh inconclusive, Pf growth 96h inconclusive, Marburg entry inh inconclusive
Cc1cc(NC(=O)COC(=O)c2c(C)nn(Cc3ccccc3Cl)c2Cl)no1	LASV entry inh inconclusive, Marburg entry inh inconclusive
Cc1ccc(NS(=O)(=O)c2cc3c4c(c2)CC(=O)N4CCC3)cc1C	Pf growth 48h 10µM (no result: LASV entry inh, Marburg entry inh)
Cc1cc(C)cc(NC(=O)Nc2cnccn2)c1	Pf growth 96h inconclusive (no result: LASV entry inh, Marburg entry inh)
O=C1CC2OCC=C3CN4CCC56c7ccccc7N1C5C2C3CC46 (stereo unspecified)	none (no result: Pf growth 48h, LASV entry inh, Pf growth 96h, Marburg entry inh)
Cc1ccc(NC(=O)c2cc(S(=O)(=O)N3CCc4ccccc43)cn2C)cc1C	Pf growth 48h inconclusive (no result: LASV entry inh, Marburg entry inh)
CC(C)CN(Cc1cc2ccccc2[nH]c1=O)C(=O)c1cccnc1	none
O=C(NS(=O)(=O)c1ccc(Cl)cc1)c1ccccc1	none (no result: LASV entry inh, Marburg entry inh)
O=C(N/N=C/c1ccc(Cl)cc1Cl)Nc1ccccc1	Cycloheximide cs 9.2, Marburg entry inh inconclusive
Cc1ccc(S(=O)(=O)NCCCCCC(=O)N(C)C)cc1	Pf growth 96h 10.4µM
Cn1c(=O)c2c(nc(C3CC4C5CCC(C5)C4C3)n2C)n(C)c1=O (stereo unspecified)	none (no result: Pf growth 48h, Cycloheximide cs, Pf growth 96h, Shiga inhibitor)
Cc1ccc(C2C(S(C)(=O)=O)=C(O)C(=O)N2c2ccccc2)cc1 (stereo unspecified) (tested in a mixture with another compound)	none
COc1ccccc1NS(=O)(=O)c1cc2c3c(c1)CC(=O)N3CCC2	Pf growth 48h 9.3µM
COc1cccc(NS(=O)(=O)c2cc3c4c(c2)CCC(=O)N4CCC3)c1	Pf growth 48h inconclusive, LASV entry inh inconclusive (no result: Cycloheximide cs, Shiga inhibitor)
COc1ccccc1/C=C/C=N/NC(=O)CC1C(=O)NN=C1C (stereo unspecified)	LASV entry inh inconclusive
CCOC(=O)c1ccc2nc3c(cc2c1)CCS3	Cycloheximide cs 48, Shiga inhibitor 71, Marburg entry inh inconclusive
CN1CCN(c2ccc(S(=O)(=O)C(F)(F)F)cc2[N+](=O)[O-])CC1	Pf growth 96h inconclusive
O=C1/C(=C/c2ccccc2)NC(=S)N1C(c1ccccc1)c1ccccc1	Pf growth 48h 11.7µM, LASV entry inh inconclusive, Marburg entry inh inconclusive (no result: Pf growth 96h)
COc1ccc(Cl)cc1N(C(C)=O)c1nc(C)cc(C)c1C#N	none (no result: LASV entry inh, Marburg entry inh)
CCOc1cc2c(cc1OCC)-n1cccc1C(c1cccc(F)c1F)NC2 (stereo unspecified)	Pf growth 48h inconclusive, Pf growth 96h inconclusive, Marburg entry inh inconclusive
O=C(N/C(=N\O)c1ccccc1)Nc1ccc(Cl)cc1	Shiga inhibitor 48 (no result: Pf growth 96h)
Cc1nc(Nc2ccccc2)sc1C	Pf growth 48h inconclusive, Cycloheximide cs 46.5, Pf growth 96h inconclusive, Shiga inhibitor 71.4 (no result: LASV entry inh, Marburg entry inh)
O=C1/C(=C\c2cccnc2)N2CCC1CC2	Pf growth 48h inconclusive, Pf growth 96h 9.28µM
CCCCNC(=O)CSc1nc2ccccc2c(=O)n1C1CCCC1	Pf growth 48h 13µM, Marburg entry inh inconclusive
CCc1cc(=O)oc2cc(OCC(=O)NCCCN3CCCC3=O)c(Cl)cc12	Pf growth 48h inconclusive, Pf growth 96h 12µM (no result: LASV entry inh, Marburg entry inh)
CCOc1ccc(S(=O)(=O)Nc2nc3ccccc3nc2Nc2ccc(N3CCOCC3)cc2)cc1	Cycloheximide cs 13.4, LASV entry inh inconclusive, Pf growth 96h inconclusive, Marburg entry inh inconclusive
NC(=O)C1CCN(c2ccnc3cc(Cl)ccc23)CC1	Pf growth 48h inconclusive, Pf growth 96h 12µM (no result: LASV entry inh, Marburg entry inh)
Cc1ccc2nc(-c3ccccc3)c(CN3CCSCC3)n2c1	Marburg entry inh inconclusive
CC1CCN(c2ccc(C=O)o2)CC1	Pf growth 96h 0.23µM
FC(F)(F)c1cc(-c2cccs2)nc(-n2cc(Cl)cn2)n1	Pf growth 96h inconclusive (no result: Pf growth 48h)
COc1ccc(Nc2ccc(Nc3ccc(OC)cc3)nn2)cc1	none (no result: LASV entry inh, Marburg entry inh)
CCN(CC)c1ccc(/C=N/OCC(=O)N2CCCc3ccccc32)cc1	none
CCOc1cc2c(cc1OCC)-n1cccc1C(c1ccccc1O)NC2 (stereo unspecified)	Pf growth 48h 8.28µM (no result: LASV entry inh, Marburg entry inh)
COC(=O)c1sc(C(C)(C)C)cc1CS(=O)(=O)c1ccccn1	Pf growth 48h inconclusive, Pf growth 96h 13µM (no result: LASV entry inh, Marburg entry inh)
Cc1ncc(CO)c(CNc2ccc(-c3nc4ccccc4[nH]3)cc2)c1O	Pf growth 48h inconclusive, Cycloheximide cs 16 (no result: LASV entry inh, Marburg entry inh)
COc1ccc(/C=N/NC(=O)c2ccn[nH]2)cc1Cn1cc([N+](=O)[O-])cn1	Cycloheximide cs 23.5, Shiga inhibitor 58.6
COc1ccc(OCCSc2nc3ccccc3n2CCC(=O)O)cc1	none (no result: Shiga inhibitor)
COc1cc(S(=O)(=O)N(C)C)ccc1Br	none (no result: Pf growth 96h)
CCn1c(=O)c(C(=O)NCCN2CCCCC2)c(O)c2ccccc21	Pf growth 48h 8.28µM, Marburg entry inh inconclusive
CC1CCC(NC(=O)c2ccc(CSc3nc4ccncc4n3Cc3ccc(F)cc3)cc2)CC1 (stereo unspecified)	Marburg entry inh inconclusive (no result: Pf growth 48h, Cycloheximide cs, Pf growth 96h, Shiga inhibitor)
O=C(O)c1cccc(S(=O)(=O)Nc2ccccc2Cc2ccccc2)c1	Marburg entry inh inconclusive
COCCn1cnc2c(c1=O)c1nc3ccccc3nc1n2/N=C/c1ccc(OC)c(OC)c1	Pf growth 48h 1.65µM, LASV entry inh inconclusive, Pf growth 96h 2.62µM, Marburg entry inh inconclusive
